The list is not random: actives were taken first. Their share in the collection is about 27%.
CYP2C9 act: human CYP2C9 activators, primary screen, biochemical, luminescence; 96,000 compounds, 1.4% hits; recombinant CYP2C9, luciferin-H conversion; hits give high values; factor 1 = untreated enzyme, 0 = blocked; activation factor at 5 µM; Cytochrome P450 2C9 (Homo sapiens), P11712;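 active = activation factor of 2 or more for CYP2C9 at a 5 µM dose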;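 note: 0 = sulfaphenazole-blocked wells and 1 = vehicle-only wells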
CYP2C19 act: human CYP2C19 activators, primary screen, biochemical, luminescence; Cytochrome P450 2C19 (Homo sapiens), P33261; activation factor at 5 µM; 96,000 tested, under 10 active; recombinant CYP2C19, luciferin-H EGE luminescence; hits give high values; 0 = fully inhibited enzyme, 1 = untreated enzyme;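 active = activation factor of at least 2 at 5 µM in the primary screen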;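 note: 0 = wells with 2.5 mM tranylcypromine and 1 = vehicle-only wells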
Target sequence (P33261 whole entry, looked up): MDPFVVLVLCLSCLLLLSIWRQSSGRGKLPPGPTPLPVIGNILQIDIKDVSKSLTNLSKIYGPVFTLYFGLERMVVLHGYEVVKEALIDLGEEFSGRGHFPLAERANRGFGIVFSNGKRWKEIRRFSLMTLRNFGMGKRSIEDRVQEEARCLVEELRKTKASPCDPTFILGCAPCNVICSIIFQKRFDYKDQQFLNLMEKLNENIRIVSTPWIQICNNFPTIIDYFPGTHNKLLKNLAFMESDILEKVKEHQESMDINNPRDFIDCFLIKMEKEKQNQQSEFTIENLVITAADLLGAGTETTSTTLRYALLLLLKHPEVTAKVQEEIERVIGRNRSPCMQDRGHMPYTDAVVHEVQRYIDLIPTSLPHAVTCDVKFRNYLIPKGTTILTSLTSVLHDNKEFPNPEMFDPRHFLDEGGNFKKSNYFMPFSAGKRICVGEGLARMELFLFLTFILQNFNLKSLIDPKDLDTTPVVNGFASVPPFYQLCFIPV
CYP2C9 inh: blockers of cytochrome P450 2C9 activity – biochemical, luminescence, ADME assay, primary screen | P11712 | CYP2C9 Supersomes, luciferin-H conversion | inhibition, % at 5 µM | 96,000 compounds, 20% hits | AID 777, 2007;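 active = blocking of liver enzyme CYP2C9 beyond about 50% at 5 µM, limit read from the data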
Cav32 inh: Cav3.2 calcium influx blockers – cell-based, Fluo-4 calcium fluorescence, FDSS, MLSMR library, primary screen | Voltage-dependent T-type calcium channel subunit alpha-1H (Homo sapiens), O95180 | 100,000 compounds, 4% hits | B-score at 10 µM | Cav3.2-expressing cells; hits give low values | AID 449739, 2010;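 active = single-dose well whose peak fluorescence ratio is a statistical outlier from its plate by either plate-standardised score or position-corrected B-score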
CYP2C19 inhib: blockers of cytochrome P450 2C19 activity – biochemical, luminescence, ADME assay, primary screen | P33261 | CYP2C19 Supersomes, luciferin-H EGE luminescence, 30 min | inhibition, % at 5 µM | 96,000 compounds, 21% hits | AID 778, 2007;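 active = CYP2C19 inhibition above a set limit at 5 µM in the primary screen, cut at about 50% in these data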;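 note: plate controls were negative control wells for no effect and 2.5 mM tranylcypromine positive control for full effect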
* hit, by the source's call; . = no result given.

SMILES | CYP2C9 act | CYP2C19 act | CYP2C9 inh | Cav32 inh | CYP2C19 inhib
N#Cc1ccc(Oc2cccc(C(=O)O)c2)cc1C#N | 1.1 | 1.1 | -6 | 0.84 | -6
Cn1c(=O)[nH]c(=O)c2c1nc(N1CCN(c3ccccc3)CC1)n2CCSc1ncccn1 | 0.8 | 0.6 | 18 | 0.67 | 38
Cc1nonc1NC(=O)CSc1nc(C2CCCCC2)nc2ccccc12 | 0.5 | 1 | 50* | -0.23 | 2
CCN(CC)S(=O)(=O)c1ccc(S(=O)(=O)Nc2ccc3c(c2)oc2ccccc23)cc1 | 0 | 0.3 | 100* | -0.83 | 70*
NC1=NC[C@H](Cc2ccc(O)cc2)N1CCC12CC3CC(CC(C3)C1)C2 | . | . | . | -0.91 | .
Cn1c(=O)c2cc(S(=O)(=O)NC(C(=O)NCc3cccnc3)c3ccccc3)ccc2n(C)c1=O (configuration not stated) | 0.9 | 0.7 | 13 | 0.19 | 29
CC1(C)CC(=NO)CC(C)(C)N1 | 0.7 | 0.9 | 34 | 0.2 | 8
O=C(COc1ncnc2ccc(Br)cc12)NCc1ccc2c(c1)OCO2 | 0.8 | 1.1 | 18 | -3.5 | -5
CC1CCN(C(=O)CCc2ccc(S(=O)(=O)NC(C)(C)C)cc2)CC1 | 0.4 | 0.3 | 63* | 0.4 | 74*
Brc1ccc(C2=CC(c3cccs3)n3ncnc3N2)cc1 (configuration not stated) | 0.6 | 0.7 | 42 | -5.5* | 35
O=C(c1ccc(Cn2cc(Cl)cn2)cc1)N1CCN(c2ccccc2)CC1 | 0.7 | 0.9 | 32 | -1.9 | 14
CC(=O)Nc1c(O)n(C)c2ccccc12 | 1 | 0.9 | 1 | -0.09 | 5
O=C(NCCCc1ccccc1)c1ccccc1O | 0.1 | 0 | 90* | -2.6 | 97*
CCCCNC1=C(Br)C(=O)CC(C)(C)C1 | 1 | 0.2 | 2 | 0.055 | 82*
CCOc1ccc(C2CC(c3ccc(CC)cc3)Nc3nc(N)nn32)cc1 (configuration not stated) | 0.6 | 1 | 40 | -0.17 | 0
CCOC(=O)c1ccc(N2Cc3ccccc3C2=N)cc1 | 0.2 | 0.6 | 85* | 0.46 | 42
O=C(Nc1ccccc1)C1CCCCC1 | . | . | . | 0.003 | .
COC(=O)CNC(=O)C(C)NC(=O)CNC(=O)OCc1ccccc1 (configuration not stated) | 1.1 | . | -5 | 0.011 | .
COC(=O)NCC(c1cccnc1)N1CCN(c2ccccc2)CC1 (configuration not stated) | . | . | . | 0.19 | .
COc1ccc(-n2nc(C(=O)Nc3ccc(OC)c(OC)c3)c3c4ccccc4n(C)c3c2=O)cc1 | 0.8 | 0.9 | 21 | -0.79 | 9
Fc1ccc(CSc2nnc(Cc3sc(-c4ccccc4)nc3-c3ccccc3)o2)cc1 | 0.3 | 0.9 | 72* | 0.67 | 15
COc1ccccc1OCC(=O)Nc1ccc(S(=O)(=O)Nc2nc(C)cc(C)n2)cc1 | 0.3 | 0.6 | 70* | 0.71 | 38
Cc1cc(-c2cc(-c3ccccc3)on2)nc(NCC2CC2)n1 | . | . | . | 2.2 | .
O=C(CN(c1ccc(F)cc1)S(=O)(=O)c1ccc2c(c1)OCCO2)NCc1cccnc1 | 0.2 | 0.1 | 84* | 0.77 | 94*
O=C(NCCC(=O)N1CCN(c2ncccn2)CC1)c1ccccc1Cl | 0.5 | 0.7 | 54* | 0.41 | 28
SMILES | CYP2C9 act | CYP2C19 act | CYP2C9 inh | Cav32 inh | CYP2C19 inhib
Cc1nc2nc(C)c(CCC(=O)N3CCOCC3)c(C)n2n1 | 0.9 | 1 | 10 | -0.77 | 0
CC(C)Nc1nc(SCC(=O)Nc2ccccc2)nc(N2CCOCC2)n1 | 0.2 | 0.2 | 84* | . | 82*
O=C(NCCc1csc(-c2ccc(C(F)(F)F)cc2)n1)c1cccs1 | 0.2 | 0.6 | 75* | -6.1* | 41
CC(C)N(C(=O)CSc1nc2ccccc2n1Cc1ccc(F)cc1)C(C)C | . | . | . | -6.3* | .
COc1ccc(N2CCC(CNC(=O)Nc3ccccc3)C2)cc1 (configuration not stated) | 0.6 | 0.4 | 38 | -2.4 | 60*
Fc1ccccc1N1CCN(Cc2nc(-c3ccccc3)no2)CC1 | 0.9 | 0.8 | 11 | -2.5 | 21
Cc1ccc(C)n1-c1ccc(N2CCOCC2)nc1 | 0.9 | 0.8 | 9 | 0.39 | 17
